Bioassay records: PubChem, several laboratories
Sa ugtP lethal = kills S. aureus RN4220 lacking UgtP; 0.54% of 330,000 active; growth inhibition, % (test concentration not listed); S. aureus RN4220 ugtP deletion, OD600 growth, 16 h; in the data active = growth inhibition above about 68%;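 also: plate controls were untreated wells for no effect and antibiotic for full effect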
PfHsp40 rescue = restores yeast growth despite PfHsp40 toxicity; S. cerevisiae expressing PfHsp40, growth rescue, ATP luminescence; growth rescue, % at 12.5 µM; 0.68% of 340,000 active; AID 504582; in the data active = growth rescue above about 28%, passing the limit was not always enough;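 also: yeast W303a lacking pdr1 and pdr3 grown in galactose medium; growth measured after three days at 30 °C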
Sa RN4220 lethal = S. aureus RN4220 growth inhibition; 0.33% of 330,000 active; OD600, 16 h; inhibition, % (test concentration not listed); in the data active = inhibition above about 85%;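 also: plate controls were untreated cells for no effect and reference antibiotic for full effect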
DUSP3 inh = blocks human VHR1 dual specificity phosphatase. 0.52% of 290,000 active. inhibition, % at 13.3 µM. P51452. AID 1654. recombinant VHR phosphatase, pNPP absorbance; in the data active = inhibition above about 50%
Target sequence (P51452 whole entry, looked up): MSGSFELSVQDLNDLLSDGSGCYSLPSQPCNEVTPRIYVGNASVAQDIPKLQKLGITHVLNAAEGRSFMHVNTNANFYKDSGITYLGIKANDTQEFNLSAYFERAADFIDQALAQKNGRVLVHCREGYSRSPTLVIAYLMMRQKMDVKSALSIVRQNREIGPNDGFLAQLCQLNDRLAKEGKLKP
PrPC surface inh = cell surface PrPC inhibition, primary TR-FRET screen | TR-FRET read-out | AID 720596 | inhibition, % at 13.8 µM | 0.43% of 370,000 active; in the data active = inhibition above about 24%; also: 0% = median of the test wells and 100% = reference compound wells
The depositor's hits bear a star. Only some compounds are listed: those with a hit (about 1.8% of all), similar ones and a draw of the others.

Cc1ccc(O)c(-c2cc(-c3ccccc3[N+](=O)[O-])[nH]n2)c1 was read as Sa ugtP lethal -20.7, PfHsp40 rescue 11.7, Sa RN4220 lethal -2.8, DUSP3 inh -4.4 and PrPC surface inh -11.3.
`O=c1[nH]c(C2CCN(S(=O)(=O)c3ccc(S(=O)(=O)NC4CC4)cc3)CC2)nc2c1nnn2Cc1ccccc1` gave Sa ugtP lethal 10.2, PfHsp40 rescue 3.2, Sa RN4220 lethal 1.1, DUSP3 inh -17.1 and PrPC surface inh 5.9.
`Cc1cc(C(=O)Nc2ccc(Br)cc2F)n(-c2ccccc2)n1` gave Sa ugtP lethal 3.8, PfHsp40 rescue 0.0, Sa RN4220 lethal 1.5, DUSP3 inh 58.1* and PrPC surface inh -2.5.
`Cc1nc(-c2cccc(NC(=O)C(C)Oc3ccccc3)c2)cs1` (stereo not given) gave Sa ugtP lethal 99.9*, PfHsp40 rescue 0.8, Sa RN4220 lethal 98.7*, DUSP3 inh 15.0 and PrPC surface inh 7.8.
CCCCCCSc1nsc(NC(=O)CC(C)C)n1 was read as Sa ugtP lethal 0.0, PfHsp40 rescue 19.7, Sa RN4220 lethal 2.7, DUSP3 inh -17.2 and PrPC surface inh 15.9.
`COc1ccc(-c2nc(/C=C3\C(C)=Nc4ccccc43)c(O)o2)cc1` gave Sa ugtP lethal 92.5*, PfHsp40 rescue -0.6, Sa RN4220 lethal 91.3*, DUSP3 inh 13.2 and PrPC surface inh -3.9.
`CC(=O)c1sc(NC(=O)C2COc3ccccc3O2)nc1C` (stereo not given) gave Sa ugtP lethal -10.9, PfHsp40 rescue -1.1, Sa RN4220 lethal -0.9, DUSP3 inh 24.9 and PrPC surface inh 40.5*.
For O=C(CSc1nc2ccccc2[nH]1)NN=C/C=C/c1ccccc1[N+](=O)[O-] the results were Sa ugtP lethal 97.3* and Sa RN4220 lethal 98.2*.
Screening Cc1ccc(O)c(NC(=O)c2cc([N+](=O)[O-])ccc2Cl)c1 returned Sa ugtP lethal 1.0, PfHsp40 rescue 1.3, Sa RN4220 lethal 2.6, DUSP3 inh 51.7* and PrPC surface inh -35.0.
Screening COc1ccc(CN(CC(=O)NCc2ccccc2)C(=O)CCC(=O)Nc2cc(C)ccn2)cc1 returned Sa ugtP lethal 3.3, PfHsp40 rescue 0.4, Sa RN4220 lethal 3.6, DUSP3 inh 52.0* and PrPC surface inh 3.4.
Screening COc1cc(O)ccc1C=NNC(=O)c1ccc([N+](=O)[O-])cc1 returned Sa ugtP lethal 1.1 and Sa RN4220 lethal 5.1.
For COc1ccc(C(=O)NNC(=S)NC(=O)/C=C/c2cccs2)cc1 the results were Sa ugtP lethal 6.6, PfHsp40 rescue 74.0*, Sa RN4220 lethal 49.8, DUSP3 inh 34.9 and PrPC surface inh 5.5.
`Cc1ccc(C[n+]2c(-c3ccc(C)cc3)cc(-c3ccc(C)cc3)cc2-c2ccc(C)cc2)cc1` gave Sa ugtP lethal 100.6*, PfHsp40 rescue inconclusive and Sa RN4220 lethal 100.8*.
Screening CC1CN(c2ccc([N+](=O)[O-])c(NCCOc3ccc(Cl)cc3)c2)CC(C)N1 (stereo not given) returned Sa ugtP lethal -8.9, PfHsp40 rescue -1.1, Sa RN4220 lethal -0.3, DUSP3 inh -4.9 and PrPC surface inh -12.7.
Screening Cc1cc(C(=O)COC(=O)CC2Sc3ccccc3NC2=O)c(C)n1-c1cccc(C(F)(F)F)c1 (stereo not given) returned Sa ugtP lethal -2.4, PfHsp40 rescue 8.2, Sa RN4220 lethal -0.8, DUSP3 inh -3.8 and PrPC surface inh -6.0.
O=c1c2c3c(sc2ncn1N=Cc1ccco1)CCCC3 was read as Sa ugtP lethal -8.7 and Sa RN4220 lethal 9.2.
Screening CC(=O)c1c(C)[nH]c(C(=O)Nc2nc(-c3ccc(Cl)cc3)cs2)c1C returned Sa ugtP lethal 90.3*, PfHsp40 rescue 0.1, Sa RN4220 lethal 71.5, DUSP3 inh 4.2 and PrPC surface inh 2.4.
`Cc1ccc(C=NNc2ccc3c(C(F)(F)F)cc(C(F)(F)F)nc3n2)cc1` gave Sa ugtP lethal -10.4 and Sa RN4220 lethal 0.3.
For O=C(CSc1nc2ccccc2s1)NN=Cc1cc([N+](=O)[O-])ccc1O the results were Sa ugtP lethal 30.8 and Sa RN4220 lethal 49.1.
For CCCc1ccc(-c2ccc(-c3noc(-c4ccncc4)n3)cc2)nc1 the results were Sa ugtP lethal 14.3, PfHsp40 rescue -0.9, Sa RN4220 lethal -6.2, DUSP3 inh -13.1 and PrPC surface inh 5.8.
`Cc1cc(=O)[nH]c(N2CCN(Cc3ccccc3)CC2)n1` gave Sa ugtP lethal 8.6, PfHsp40 rescue 1.3, Sa RN4220 lethal 2.2, DUSP3 inh 2.9 and PrPC surface inh -0.3.
`Cc1ccc(-c2csc(NCCn3c(-c4ccncc4)nc4cc(C(F)(F)F)ccc43)n2)cc1` gave Sa ugtP lethal 64.1, PfHsp40 rescue 0.1, Sa RN4220 lethal 93.7* and PrPC surface inh -0.6.
For Clc1nc(-c2ccccn2)nc2scc(-c3ccccc3)c12 the results were Sa ugtP lethal 55.8, PfHsp40 rescue 399.6*, Sa RN4220 lethal 12.2, DUSP3 inh 1.9 and PrPC surface inh -0.1.
Screening N#CC(=NNc1cccc(C(F)(F)F)c1)C(=O)c1csc(-c2cccnc2)n1 returned Sa ugtP lethal 30.4 and Sa RN4220 lethal 87.1.
`Cc1ccc(NN=C2CS(=O)(=O)N(C)c3ccsc32)cc1` gave Sa ugtP lethal 92.7 and Sa RN4220 lethal 98.8*.
C[C@H](CO)N1C[C@H](C)[C@@H](CN(C)C(=O)Nc2ccc3c(c2)OCO3)Oc2ccc(NC(=O)Nc3ccc4c(c3)OCO4)cc2C1=O was read as Sa ugtP lethal 8.4, PfHsp40 rescue -0.4, Sa RN4220 lethal -0.3 and PrPC surface inh -0.4.
Screening CCN(c1ccccc1)S(=O)(=O)c1ccc(NC(=O)c2nc(S(C)(=O)=O)ncc2Cl)cc1 returned PfHsp40 rescue 0.5 and DUSP3 inh 1.3.
Screening CC(=O)c1cnn(-c2ccc(Cl)cc2)c1C returned Sa ugtP lethal -1.5, PfHsp40 rescue -1.9, Sa RN4220 lethal 3.1, DUSP3 inh 31.6 and PrPC surface inh -3.1.
Screening CC(C)CC(C(=O)NC1CCCCC1)N(Cc1ccccc1)C(=O)c1snc(C(N)=O)c1N (stereo not given) returned Sa ugtP lethal 10.4, PfHsp40 rescue 2.9, Sa RN4220 lethal 0.3, DUSP3 inh 58.5* and PrPC surface inh 1.8.
Screening COC(=O)c1sccc1NC(=O)C1CCCCC1C(=O)O (stereo not given) returned Sa ugtP lethal 5.1, PfHsp40 rescue -1.0, Sa RN4220 lethal 3.4, DUSP3 inh 4.8 and PrPC surface inh 37.1*.
O=C(Nc1ccc(C(=O)O)cc1)C(=Cc1ccc2c(c1)OCO2)NC(=O)c1ccc(Br)cc1 was read as Sa ugtP lethal 8.5 and Sa RN4220 lethal -2.4.
Screening COc1cccc(CNCC(O)COc2ccc(C(=O)c3ccccc3)cc2)c1 (stereo not given) returned Sa ugtP lethal 1.2, PfHsp40 rescue -0.4, Sa RN4220 lethal 3.1, DUSP3 inh 52.0* and PrPC surface inh -7.0.
Screening Cc1[nH]c2ccccc2c1C(=O)COC(=O)c1ccc([N+](=O)[O-])s1 returned Sa ugtP lethal 96.1*, PfHsp40 rescue -2.0, Sa RN4220 lethal 90.1*, DUSP3 inh -3.2 and PrPC surface inh -2.0.
Screening O=C1NCCOC(=O)C(Cc2ccc(F)cc2)CCC=CCC1CC(=O)N(CCO)Cc1ccccc1 (stereo not given) returned Sa ugtP lethal -3.3 and Sa RN4220 lethal -0.8.
